Where “and” joins values, the source holds several entries; their conditions need not be identical. Equal values may be shown once. Calls of active or inactive are those of the source. Calls follow the shape of the full dose curve.
Test: qHTS drug screen for cell cycle checkpoint inhibitors in PARPi-resistant BRCA-mutant ovarian cancer cell lines. (AID 1963452)
Conditions: PEO1/OlaR viability, CellTiter-Glo luminescence, 96 h; for Z-AUC: stronger effect = lower value
Description: Women's Malignancies Branch, Center for Cancer Research (CCR),
National Cancer Institute (NCI), National Institutes of Health (NIH), Bethesda, MD
Poly (ADP-ribose) polymerase inhibitors (PARPis) have changed the treatment paradigm in breast cancer gene (BRCA) - mutant high-grade serous ovarian carcinoma (HGSC). However, most patients eventually develop resistance to PARPis, highlighting an unmet need for improved therapeutic strategies. Using high-throughput drug screens, we identified ataxia telangiectasia and rad3-related protein/checkpoint kinase 1 (CHK1) pathway inhibitors as cytotoxic and further validated the activity of the CHK1 inhibitor (CHK1i) prexasertib in PARPi-sensitive and -resistant BRCA-mutant HGSC cells and xenograft mouse models. CHK1i monotherapy induced DNA damage, apoptosis, and tumor size reduction. We then conducted a phase 2 study (NCT02203513) of prexasertib in patients with BRCA-mutant HGSC. The treatment was well tolerated but yielded an objective response rate of 6% (1 of 17; one partial response) in patients with previous PARPi treatment. […] BRCA reversion mutation in previously PARPi-treated BRCA-mutant patients was not associated with resistance to CHK1i.
Among others, 1082 oncology drugs, both approved and investigational, were prioritized based on their status in clinical trial development. […] Drugs with average Z-AUC values less than -1.0 in all three cell lines were classified as "hits" resulting in 151 oncology drug hits. The screen also confirmed cross-resistance between olaparib and other PARPis (rucaparib, niraparib, and talazoparib) in PARPi-resistant PEO1/OlaR and PEO4.
[1] G. L. Lin, K. M. Wilson, M. Ceribelli, B. Z. Stanton, P. J. Woo, S. Kreimer, E. Y. Qin, X. Zhang, J. Lennon, S. Nagaraja, P. J. Morris, M. Quezada, S. M. Gillespie, D. Y. Duveau, A. M. Michalowski, P. Shinn, R. Guha, M. Ferrer, C. Klumpp-Thomas, S. Michael, C. McKnight, P. Minhas, Z. Itkin, E. H. Raabe, L. Chen, R. Ghanem, A. C. Geraghty, L. Ni, K. I. Andreasson, N. A. Vitanza, K. E.Warren, C. J. Thomas, M. Monje, Therapeutic strategies for diffuse midline glioma from high-throughput combination drug screening. Sci. Transl. Med. 11, (2019).
[2] T. M. Yamamoto, A. McMellen, Z. L. Watson, J. Aguilera, R. Ferguson, E. Nurmemmedov, T. Thakar, G. L. Moldovan, H. Kim, D. M. Cittelly, A. M. Joglar, E. P. Brennecke, H. Wilson, K. Behbakht, M. J. Sikora, B. G. Bitler, Activation of Wnt signaling promotes olaparib resistant ovarian cancer. Mol. Carcinog. 58, 1770 - 1782 (2019).
PROTOCOL TABLE (as described by Inglese J, Shamu CE and Guy RK. 2007)
SEQUENCE No. (e.g., 1, 2, 3, etc.); […] (e.g., Cells, Incubation, Reagent, etc.); VALUE; DESCRIPTION.
1; Compounds; 20nL; 1536-well white tissue culture-treated plates.
2; Cells; 5 uL; PEO1, PEO4, and PEO1/OlaR cells at 600 cells per well.
3; Incubation; 96 hr; 37C, 95% humidity, 5% CO2.
4; Reagent; 3 uL; CellTiter-Glo (Promega).
5; Incubation; 15 min; room temperature.
6; Detection; Luminescence, PHERAstar (BMG Labtech) plate reader.
NOTES (numbers refer to Sequence numbers above)
1. MIPE 5.0 compounds were acoustically dispensed by Echo Acoustic Liquid Handler (Beckman Coulter Life Sciences). Each compound was plated at an 11-point concentration range with 1:3 dilution. Bortezomib, a proteasome inhibitor (final concentration, 20 uM), was used as a positive.
2. PEO1, PEO4, and PEO1/OlaR were trypsinized and dispensed in 5 uLof growth medium using a Multidrop Combi dispenser at a density of 600 cells per well to allow compounds to be present during the exponential growth phase.
3. Plates were incubated for 96 hours at standard incubator conditions and covered by a stainless steel gasketed lid to prevent evaporation.
4. Three microliters of CellTiter-Glo (Promega) were added to each well.
5. Plates were incubated at room temperature for 15 min with a stainless-steel lid in place.
6. Luminescence readings were taken using PHERAstar (BMG Labtech). […]

[1] = measured here: PEO1 parental Z-AUC
Potency is read from the fitted curve at half-maximal effect.

SMILES | Potency | Z-AUC [1] | Z-AUC (measured here: PEO4 Z-AUC) | Z-AUC
COc1ccc2[nH]c3c(c2c1)CCN[C@]31CS[C@@H]2c3c(OC(C)=O)c(C)c4c(c3[C@H](COC1=O)N1[C@@H]2[C@H]2c3c(cc(C)c(OC)c3O)C[C@@H]([C@@H]1O)N2C)OCO4 | 0.0317 µM (active) | -2.79 | -2.86 | 
Nc1nc(F)nc2c1ncn2[C@@H]1O[C@H](COP(=O)(O)O)[C@@H](O)[C@@H]1O |  | -1.36 and -1.18 | -0.49 and -0.861 | -1.15 (inactive) and -1.44 (inactive)
C[C@@H]1C[C@H](N)C[C@H](c2ccncc2NC(=O)c2ccc(F)c(-c3c(F)cccc3F)n2)C1 |  | -0.644 | -0.817 | -0.973 (inactive)
CCOc1ccc(-n2c([C@@H](C)N(Cc3cccnc3)C(=O)Cc3ccc(F)c(C(F)(F)F)c3)nc3ncccc3c2=O)cc1 |  | 1.42 | 1.34 | 1.64 (inactive)
C/C(=N\NC(=O)c1cccc(S(=O)(=O)N2CCOCC2)c1)c1cc(Cl)ccc1O |  | -1.95 and -1.28 | -2.11 and -1.42 | -1.37 (inactive) and -1.59 (inactive)
CC(=O)N[C@H]1[C@H](O[C@@H]2c3ccc(c(Cl)c3)Oc3cc4cc(c3O[C@@H]3O[C@H](CO)[C@@H](O)[C@H](O)[C@H]3NC(=O)CCCCCCCC(C)C)Oc3ccc(cc3Cl)C[C@H]3NC(=O)[C@H](N)c5ccc(O)c(c5)Oc5cc(O)cc(c5)[C@H](NC3=O)C(=O)N[C@H]4C(=O)N[C@H]3C(=O)N[C@@H]2C(=O)N[C@@H](C(=O)O)c2cc(O)cc(O[C@H]4O[C@H](CO)[C@@H](O)[C@H](O)[C@@H]4O)c2-c2cc3ccc2O)O[C@H](CO)[C@@H](O)[C@@H]1O |  | 0.652 | 1.05 | 0.721 (inactive)
CN1CCN(c2ccc(Nc3ncc4cc(C#N)c(=O)n(C5CCCC5)c4n3)cc2)CC1 |  | 0.47 | 0.542 | -0.464 (inactive)
C/C=C(/C)C(=O)O[C@H]1C(C)=CC23C(=O)C(C=C(CO)[C@@H](O)[C@]12O)[C@H]1[C@@H](C[C@H]3C)C1(C)C (some centres not stated) |  | -0.301 | -0.581 | -0.0624 (inactive)
CC(C)(O)CC[C@@H](O)[C@](C)(O)[C@H]1CC[C@@]2(O)C3=CC(=O)[C@@H]4C[C@@H](O)[C@@H](O)C[C@]4(C)[C@H]3CC[C@]12C |  | 0.684 | 0.947 | 0.631 (inactive)
Nc1nccc(-c2c(-c3ccc(F)cc3)ncn2C2CCN(Cc3ccon3)CC2)n1 |  | 0.6 | 0.374 | 0.042 (inactive)
COc1nc(N)nc2c1ncn2C1OC(CO)C(O)C1O (configuration not stated) |  | -0.445 | -0.286 | -0.613 (inactive)
CC(C)c1c(-c2ccccc2)nc2c(C#N)c[nH]n2c1=O |  | 0.594 | 0.731 | 1.36 (inactive)
COc1cc(C(=O)NC(N)=Nc2ccc(C)c(NC(=O)c3ccc(-c4ccccc4)cc3)c2)cc(OC)c1OC |  | 0.261 | 0.136 | 0.647 (inactive)
CC(C)Oc1ccc(-c2nn([C@@H](C)c3oc4ccc(F)cc4c(=O)c3-c3cccc(F)c3)c3ncnc(N)c23)cc1F |  | -0.265 | -0.0554 | 0.0255 (inactive)
